Our source for the max response and Potency values is PubChem BioAssay (NCATS).

Records with an inconclusive call do not appear. Values without a mark were called inactive. The source made the active and inactive calls. Calls come from the whole dose curve; as a rule, active = well fitted inhibition curve with a large enough effect; inconclusive = small, poorly fitted or top-dose-only effect; inactive = flat fitted curve, though single readings scatter.

Holding throughout (test): Cytotoxic Profiling of Annotated Libraries Using Quantitative High-Throughput Screening (AID 1296008); note: nearly all actives have a fitted effect of over 60% in size
Holding throughout (conditions): Five cell lines viability, CellTiter-Glo ATP luminescence, 48-72 h; max response: hits give low values

The test system of one assay is CRL-7250. The method in brief:
(§1)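 Cells exposed to compounds for 48 or 72 hr at 37 degrees Celsius. Viability read as ATP-coupled luminescence with CellTiter-Glo after 10 min at room temperature.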

The test system of a further assay is HEK293. Put shortly:
as §1

Another assay relates to HaCat. Put shortly:
as §1

In a further assay the test system is KB-3-1. The method in brief: as §1
In a further assay the test system is NIH3T3. The method in brief: as §1
% is set by controls: 0 for no effect and ±100 for the full control effect; potency is the fitted concentration of half-maximal effect.

`Cc1nc(C)c(-c2ccc(C3CCC(CC(=O)O)CC3)cc2)nc1C(N)=O` (stereo not given): the max response in the assay on CRL-7250 was 0.3%; with HEK293, -0.422%; in the assay with HaCat, -2.77%; in the assay on KB-3-1, -11.8%; in the assay on NIH3T3, 2.81%.

For `CC1=C2C3OC(=O)C(C)C3(O)CCC2(C)CCC1O` (stereo not given), the max response was -5.4% with CRL-7250; -8.27% in the assay on HEK293; -12.8% with HaCat; 5.71% in the assay with KB-3-1; -16.2% in the assay on NIH3T3.

In the case of `OC[C@H]1O[C@@H](O[C@H]2[C@H](OCc3ccccc3)O[C@H](CO[C@@H]3OC[C@@H](O)[C@H](O)[C@H]3O)[C@@H](O)[C@@H]2O)[C@H](O)[C@@H](O)[C@@H]1O`, the max response in the assay on CRL-7250 is -6.77%; with HEK293, 0.36%; in the assay on HaCat, -3.65%; in the assay with KB-3-1, 4.93%; in the assay on NIH3T3, -3.84%.

Consider `CC1COC(Nc2ccc3ncnc(Nc4ccc(OCc5nccs5)c(Cl)c4)c3c2)=N1` (stereo not given), for which the Potency with CRL-7250 was 9.2 µM (active); in the assay with HEK293, 11.6 µM (active); with HaCat, 1.84 µM (active). The max response is -8.52% in the assay with KB-3-1 and 3.7% in the assay on NIH3T3.

For the molecule `c1ccc(-c2ncc(CN3CCN(c4ncccn4)CC3)[nH]2)cc1`, the max response in the assay with CRL-7250 was -0.931%; in the assay on HEK293 it was 0.625%; with HaCat it was 0.273%; in the assay with KB-3-1, -2.29%; in the assay on NIH3T3, -1.52%.

In the case of `C=C[C@@](C)(O)CC/C=C(\C)C(=O)O[C@@H]1[C@@H]2O[C@]2(C)[C@H]2[C@H](O[C@@H]3O[C@H](CO)[C@@H](O)[C@H](O)[C@H]3O)OC=C[C@@]12O`, the max response in the assay on CRL-7250 was -6.64%; with HEK293, 0.966%; in the assay on HaCat, -5.52%; in the assay with KB-3-1 it was -1.11%; in the assay with NIH3T3, 1.5%.
